Source: ChEMBL document CHEMBL1961873, “Compounds: GSK PKIS; Assays: Nanosyn kinase panel” (2012)

What was measured:
[1] = target: T1, Ephrin type-B receptor 2 (Homo sapiens) (UniProt P29323); settings: at 1 µM
T1 sequence (whole entry): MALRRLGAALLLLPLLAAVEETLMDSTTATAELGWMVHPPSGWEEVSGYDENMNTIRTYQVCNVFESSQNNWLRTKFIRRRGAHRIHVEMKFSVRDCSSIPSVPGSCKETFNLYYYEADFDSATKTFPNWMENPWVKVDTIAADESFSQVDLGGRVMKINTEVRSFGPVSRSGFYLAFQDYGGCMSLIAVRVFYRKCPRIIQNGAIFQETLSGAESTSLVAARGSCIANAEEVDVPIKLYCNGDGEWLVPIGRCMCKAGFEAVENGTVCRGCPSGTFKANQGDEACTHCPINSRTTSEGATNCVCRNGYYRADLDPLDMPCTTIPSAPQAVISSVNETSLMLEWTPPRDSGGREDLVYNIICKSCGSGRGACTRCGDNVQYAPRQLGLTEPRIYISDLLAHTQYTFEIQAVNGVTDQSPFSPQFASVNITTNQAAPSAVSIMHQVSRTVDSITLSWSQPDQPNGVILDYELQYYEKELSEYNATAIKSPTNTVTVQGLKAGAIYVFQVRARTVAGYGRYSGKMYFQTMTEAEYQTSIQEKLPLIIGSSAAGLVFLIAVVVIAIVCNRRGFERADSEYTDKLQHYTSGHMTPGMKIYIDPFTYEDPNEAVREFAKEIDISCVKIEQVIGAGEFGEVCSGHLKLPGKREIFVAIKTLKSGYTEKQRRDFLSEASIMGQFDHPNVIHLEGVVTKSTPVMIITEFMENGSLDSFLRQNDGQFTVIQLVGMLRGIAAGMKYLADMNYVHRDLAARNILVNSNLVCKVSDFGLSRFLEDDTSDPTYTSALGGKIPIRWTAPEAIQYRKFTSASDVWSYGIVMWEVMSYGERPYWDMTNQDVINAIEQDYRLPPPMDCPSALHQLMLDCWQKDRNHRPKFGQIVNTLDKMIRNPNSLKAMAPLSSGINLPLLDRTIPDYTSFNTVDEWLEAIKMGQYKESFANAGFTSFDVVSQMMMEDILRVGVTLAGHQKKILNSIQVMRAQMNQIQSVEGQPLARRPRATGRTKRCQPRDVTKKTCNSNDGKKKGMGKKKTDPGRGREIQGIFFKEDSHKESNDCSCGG

[2] = target: T2, Ephrin type-B receptor 3 (Homo sapiens) (UniProt P54753); settings: at 0.1 µM
T2 sequence (whole entry): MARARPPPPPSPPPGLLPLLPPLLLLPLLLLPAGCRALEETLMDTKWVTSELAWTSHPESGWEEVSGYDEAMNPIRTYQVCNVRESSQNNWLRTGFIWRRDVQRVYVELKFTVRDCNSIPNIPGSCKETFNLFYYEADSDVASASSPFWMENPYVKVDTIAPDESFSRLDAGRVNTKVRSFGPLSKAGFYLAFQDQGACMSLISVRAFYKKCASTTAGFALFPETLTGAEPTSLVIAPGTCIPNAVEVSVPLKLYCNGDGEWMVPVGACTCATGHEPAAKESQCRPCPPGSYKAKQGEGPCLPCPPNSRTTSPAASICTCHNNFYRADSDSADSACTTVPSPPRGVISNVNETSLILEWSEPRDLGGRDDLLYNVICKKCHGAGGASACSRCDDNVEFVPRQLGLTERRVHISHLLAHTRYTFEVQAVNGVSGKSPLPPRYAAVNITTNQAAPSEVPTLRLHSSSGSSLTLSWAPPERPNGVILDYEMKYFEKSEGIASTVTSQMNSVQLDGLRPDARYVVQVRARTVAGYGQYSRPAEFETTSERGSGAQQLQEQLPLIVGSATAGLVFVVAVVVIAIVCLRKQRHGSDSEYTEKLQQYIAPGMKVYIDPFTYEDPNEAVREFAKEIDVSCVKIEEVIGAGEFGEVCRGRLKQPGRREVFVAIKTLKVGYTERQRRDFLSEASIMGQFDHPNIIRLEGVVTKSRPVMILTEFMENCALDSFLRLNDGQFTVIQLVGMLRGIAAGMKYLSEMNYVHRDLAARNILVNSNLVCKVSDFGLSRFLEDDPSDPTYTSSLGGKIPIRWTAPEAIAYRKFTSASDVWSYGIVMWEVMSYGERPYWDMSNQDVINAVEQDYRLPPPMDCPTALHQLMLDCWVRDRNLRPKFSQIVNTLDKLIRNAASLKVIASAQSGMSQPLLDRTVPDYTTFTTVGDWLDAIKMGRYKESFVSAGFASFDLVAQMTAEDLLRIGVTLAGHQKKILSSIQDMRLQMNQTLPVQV

[3] = target: T2, Ephrin type-B receptor 3 (Homo sapiens); settings: at 1 µM
[4] = target: T3, Ephrin type-B receptor 4 (Homo sapiens) (UniProt P54760); settings: at 0.1 µM
T3 sequence (whole entry): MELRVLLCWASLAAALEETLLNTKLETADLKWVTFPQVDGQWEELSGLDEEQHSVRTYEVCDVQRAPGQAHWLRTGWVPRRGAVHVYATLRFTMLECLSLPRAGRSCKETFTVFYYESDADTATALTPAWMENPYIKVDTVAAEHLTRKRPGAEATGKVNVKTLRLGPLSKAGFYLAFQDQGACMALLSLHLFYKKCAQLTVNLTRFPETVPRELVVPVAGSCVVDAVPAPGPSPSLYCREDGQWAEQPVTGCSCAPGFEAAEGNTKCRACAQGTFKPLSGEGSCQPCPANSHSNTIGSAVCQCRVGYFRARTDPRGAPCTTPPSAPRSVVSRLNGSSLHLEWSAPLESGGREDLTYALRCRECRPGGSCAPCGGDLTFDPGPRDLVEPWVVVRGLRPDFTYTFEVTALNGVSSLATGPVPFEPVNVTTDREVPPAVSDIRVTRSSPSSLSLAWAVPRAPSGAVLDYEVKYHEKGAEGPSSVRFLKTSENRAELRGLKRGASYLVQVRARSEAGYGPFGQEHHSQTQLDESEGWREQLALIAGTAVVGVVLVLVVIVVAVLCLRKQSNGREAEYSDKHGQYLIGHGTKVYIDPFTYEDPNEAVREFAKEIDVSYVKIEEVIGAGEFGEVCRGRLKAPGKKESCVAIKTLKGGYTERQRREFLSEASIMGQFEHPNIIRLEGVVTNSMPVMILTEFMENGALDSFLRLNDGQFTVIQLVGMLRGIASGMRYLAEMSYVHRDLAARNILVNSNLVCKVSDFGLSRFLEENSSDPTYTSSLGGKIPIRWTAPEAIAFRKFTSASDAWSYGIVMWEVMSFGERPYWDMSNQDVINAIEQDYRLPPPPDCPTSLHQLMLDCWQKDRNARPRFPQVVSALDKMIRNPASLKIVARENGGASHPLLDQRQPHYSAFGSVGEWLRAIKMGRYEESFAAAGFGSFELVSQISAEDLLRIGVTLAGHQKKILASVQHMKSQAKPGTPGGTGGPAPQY

[5] = target: T3, Ephrin type-B receptor 4 (Homo sapiens); settings: at 1 µM
[6] = target: Receptor tyrosine-protein kinase erbB-2 (Homo sapiens) (UniProt P04626); settings: at 0.1 µM
[7] = target: Receptor tyrosine-protein kinase erbB-2 (Homo sapiens) (UniProt P04626); settings: at 1 µM
[8] = target: Receptor tyrosine-protein kinase erbB-4 (Homo sapiens) (UniProt Q15303); settings: at 0.1 µM
[9] = target: Receptor tyrosine-protein kinase erbB-4 (Homo sapiens) (UniProt Q15303); settings: at 1 µM
[10] = target: Tyrosine-protein kinase Fer (Homo sapiens) (UniProt P16591); settings: at 0.1 µM;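 note: reported figures are averaged percent inhibition of FER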
Tyrosine-protein kinase Fer (Homo sapiens), sequence (P16591 whole entry, looked up): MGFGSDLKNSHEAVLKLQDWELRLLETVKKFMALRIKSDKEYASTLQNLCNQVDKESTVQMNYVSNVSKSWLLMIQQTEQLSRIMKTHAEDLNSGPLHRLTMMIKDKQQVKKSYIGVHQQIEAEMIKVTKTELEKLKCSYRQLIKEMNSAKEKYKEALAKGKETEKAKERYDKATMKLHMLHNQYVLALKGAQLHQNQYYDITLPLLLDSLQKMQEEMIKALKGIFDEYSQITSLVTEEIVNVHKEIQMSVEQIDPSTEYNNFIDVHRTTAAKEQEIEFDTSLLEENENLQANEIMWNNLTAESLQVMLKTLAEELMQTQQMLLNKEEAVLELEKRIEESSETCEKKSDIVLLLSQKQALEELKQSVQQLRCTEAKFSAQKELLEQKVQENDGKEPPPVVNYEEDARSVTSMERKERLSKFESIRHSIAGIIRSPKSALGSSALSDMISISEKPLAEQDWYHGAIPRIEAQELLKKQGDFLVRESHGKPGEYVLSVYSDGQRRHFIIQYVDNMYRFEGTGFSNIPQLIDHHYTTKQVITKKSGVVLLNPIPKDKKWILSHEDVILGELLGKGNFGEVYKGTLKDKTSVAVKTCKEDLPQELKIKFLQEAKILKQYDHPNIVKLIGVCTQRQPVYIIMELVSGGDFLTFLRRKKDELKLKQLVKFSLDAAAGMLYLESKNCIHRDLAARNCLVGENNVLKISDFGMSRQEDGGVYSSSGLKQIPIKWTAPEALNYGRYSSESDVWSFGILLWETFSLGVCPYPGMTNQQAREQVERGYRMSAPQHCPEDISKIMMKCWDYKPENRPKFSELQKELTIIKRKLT

Receptor tyrosine-protein kinase erbB-2 (Homo sapiens), sequence (P04626 whole entry): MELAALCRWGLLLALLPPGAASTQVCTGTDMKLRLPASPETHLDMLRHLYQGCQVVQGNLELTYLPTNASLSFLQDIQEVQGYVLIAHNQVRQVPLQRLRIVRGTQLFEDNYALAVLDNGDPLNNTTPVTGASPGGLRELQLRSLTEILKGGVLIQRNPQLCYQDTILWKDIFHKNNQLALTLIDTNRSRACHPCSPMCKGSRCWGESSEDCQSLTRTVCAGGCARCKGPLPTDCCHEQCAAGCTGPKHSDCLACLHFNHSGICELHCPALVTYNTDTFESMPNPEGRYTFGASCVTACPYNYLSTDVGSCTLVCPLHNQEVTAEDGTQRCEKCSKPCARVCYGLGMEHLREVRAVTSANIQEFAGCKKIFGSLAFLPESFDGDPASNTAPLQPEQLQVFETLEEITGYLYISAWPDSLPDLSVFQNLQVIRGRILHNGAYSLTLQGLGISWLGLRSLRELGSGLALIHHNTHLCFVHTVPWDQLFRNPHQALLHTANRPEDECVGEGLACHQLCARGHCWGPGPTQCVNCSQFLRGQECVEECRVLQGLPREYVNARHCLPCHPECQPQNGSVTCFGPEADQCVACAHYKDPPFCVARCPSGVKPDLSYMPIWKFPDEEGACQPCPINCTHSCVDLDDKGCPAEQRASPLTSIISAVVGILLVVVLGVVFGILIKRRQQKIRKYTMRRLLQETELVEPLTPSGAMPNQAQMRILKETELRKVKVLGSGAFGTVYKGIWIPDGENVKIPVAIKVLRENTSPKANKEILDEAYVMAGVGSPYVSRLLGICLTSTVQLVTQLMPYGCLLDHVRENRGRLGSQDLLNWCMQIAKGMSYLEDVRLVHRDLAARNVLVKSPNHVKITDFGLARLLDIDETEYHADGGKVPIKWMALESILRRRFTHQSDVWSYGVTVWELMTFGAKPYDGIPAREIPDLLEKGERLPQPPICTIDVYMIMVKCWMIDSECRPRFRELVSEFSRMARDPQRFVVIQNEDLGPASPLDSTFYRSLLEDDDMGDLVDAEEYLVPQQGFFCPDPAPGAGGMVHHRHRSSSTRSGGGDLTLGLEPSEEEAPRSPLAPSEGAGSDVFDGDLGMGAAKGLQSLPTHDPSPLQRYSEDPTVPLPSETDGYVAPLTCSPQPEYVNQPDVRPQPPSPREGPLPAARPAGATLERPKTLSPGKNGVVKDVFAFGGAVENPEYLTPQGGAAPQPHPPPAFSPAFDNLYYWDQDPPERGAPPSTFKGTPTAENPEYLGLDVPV
Receptor tyrosine-protein kinase erbB-4 (Homo sapiens), sequence (Q15303 whole entry): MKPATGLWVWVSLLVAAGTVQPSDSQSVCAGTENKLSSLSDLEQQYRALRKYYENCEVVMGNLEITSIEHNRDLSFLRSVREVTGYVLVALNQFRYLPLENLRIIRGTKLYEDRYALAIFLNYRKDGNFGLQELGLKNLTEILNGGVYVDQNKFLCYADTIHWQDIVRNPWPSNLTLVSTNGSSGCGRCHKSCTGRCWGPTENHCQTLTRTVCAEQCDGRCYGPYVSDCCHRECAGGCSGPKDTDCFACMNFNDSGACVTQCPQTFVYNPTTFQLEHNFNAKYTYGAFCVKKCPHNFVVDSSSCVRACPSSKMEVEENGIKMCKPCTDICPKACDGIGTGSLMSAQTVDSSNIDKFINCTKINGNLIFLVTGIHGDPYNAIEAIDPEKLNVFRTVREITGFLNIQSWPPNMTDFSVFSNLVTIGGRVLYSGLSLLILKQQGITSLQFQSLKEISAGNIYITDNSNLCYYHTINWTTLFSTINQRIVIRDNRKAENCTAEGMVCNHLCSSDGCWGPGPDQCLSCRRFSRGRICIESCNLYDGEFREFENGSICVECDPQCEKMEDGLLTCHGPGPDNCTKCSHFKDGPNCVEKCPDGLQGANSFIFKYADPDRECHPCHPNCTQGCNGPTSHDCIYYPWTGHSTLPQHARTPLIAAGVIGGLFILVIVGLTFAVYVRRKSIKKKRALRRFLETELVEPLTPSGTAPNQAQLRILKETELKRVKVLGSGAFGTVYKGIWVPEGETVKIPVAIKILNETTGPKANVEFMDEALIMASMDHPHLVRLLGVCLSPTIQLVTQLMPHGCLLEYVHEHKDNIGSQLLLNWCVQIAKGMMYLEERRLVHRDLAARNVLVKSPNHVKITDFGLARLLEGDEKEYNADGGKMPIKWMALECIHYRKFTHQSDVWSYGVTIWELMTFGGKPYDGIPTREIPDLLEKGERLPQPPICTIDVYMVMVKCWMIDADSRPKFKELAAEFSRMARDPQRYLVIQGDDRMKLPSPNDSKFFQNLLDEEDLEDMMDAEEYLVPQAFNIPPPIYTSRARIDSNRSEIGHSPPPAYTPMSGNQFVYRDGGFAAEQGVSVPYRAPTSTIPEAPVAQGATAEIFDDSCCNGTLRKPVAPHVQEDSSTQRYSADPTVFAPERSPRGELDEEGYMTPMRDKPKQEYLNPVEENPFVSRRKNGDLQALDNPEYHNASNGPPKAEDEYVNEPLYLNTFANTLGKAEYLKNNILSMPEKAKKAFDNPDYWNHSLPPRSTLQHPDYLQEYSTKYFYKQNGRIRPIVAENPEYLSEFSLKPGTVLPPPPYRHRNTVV

Row | Structure (SMILES) | inhibition [1] | inhibition [2] | inhibition [3] | inhibition [4] | inhibition [5] | inhibition [6] | inhibition [7] | inhibition [8] | inhibition [9] | inhibition [10]
1 | CS(=O)(=O)CCNCc1cc(-c2cc3c(Nc4ccc(OCc5cccc(F)c5)c(Cl)c4)ncnc3s2)cs1 | 7.92% | 0.62% | 4.6% | -0.19% | 2.96% | 3.61% | 60.2% | 22.7% | 76.7% | 2.65%
2 | COc1cc(N2CCN(C(C)C)CC2)ccc1Nc1nc(Nc2ccc(F)cc2C(=O)NC[C@@H](O)CO)c2cc[nH]c2n1 | 6.9% | 0.85% | -0.23% | -2.73% | -3.91% | 3.24% | 10.5% | 9.31% | 15.7% | 17.7%
3 | CN(C)CCCNc1nccc(-c2c(-c3ccc(F)cc3)nn3cc(C(F)(F)F)ccc23)n1 | 19.7% | 0.41% | -0.85% | -2.73% | 0.9% | 0.46% | -1.57% | 0.88% | -0.51% | 1.94%
4 | CN(c1ccc(NC(=O)Nc2c(Cl)cccc2Cl)cc1)c1ccnc(Nc2cccc(CS(C)(=O)=O)c2)n1 | 27.3% | 2.02% | 4.62% | 2.86% | 8.72% | 1.88% | 7.2% | 11.2% | 17.1% | 51.9%
5 | COC(=O)Nc1nc2ccc(Sc3ccc(NC(=O)Nc4cc(C(F)(F)F)ccc4F)cc3)cc2[nH]1 | 79.9% | 3.25% | 11.3% | 6.3% | 57.2% | 0.24% | 1.41% | 1.95% | – | 1.93%
6 | C/C(Nc1ccc(S(N)(=O)=O)cc1)=C1/C(=O)Nc2ccccc21 | -0.51% | -3.87% | -3.57% | -2.17% | -2.22% | -3.56% | -3.5% | -5.37% | -8.14% | 0.46%
7 | COc1cc(C)c(N(C)C(=O)CN(C)C)cc1Nc1nc(Nc2cccc(F)c2C(N)=O)c2cc[nH]c2n1 | 4.5% | -1.17% | -3.39% | -2.25% | -3.91% | -0.03% | -3.53% | 4.41% | 4.97% | 9.81%
8 | Cc1ccc(C(=O)NC2CCC2)cc1-c1ccc(C(=O)NCC2CC2)cc1 | 2.05% | 3.94% | 1.11% | 1.02% | 3.17% | 3.5% | 8.52% | 16.7% | 17.7% | 4.2%
9 | CCS(=O)(=O)c1ccc(OC)c(Nc2ncc(-c3cccc(-c4ccccc4F)c3)o2)c1 | 11.9% | 2.15% | 0.93% | 0.78% | 8.8% | -0.34% | 2.22% | 5.89% | 15.2% | 0.83%
